Test results taken from paper PMC7826789 (International Journal of Molecular Sciences, 2021).

Tests used:
Conditions in all cases: Compound Concentration (nM):1000
TBK1 = system: TBK1
TEC = system: TEC
TESK1 = system: TESK1
TGFBR1 = system: TGFBR1
TGFBR2 = system: TGFBR2
TIE1 = system: TIE1
TIE2 = system: T1, TIE2
T1 construct: gene TEK

TLK1 = system: TLK1
TLK2 = system: TLK2
TNIK = system: TNIK
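Further: KINOMEscan scanMAX binding as percent activity remaining versus control; lower means stronger binding.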

Row | SMILES | Percent Control (TBK1) [%] | Percent Control (TEC) [%] | Percent Control (TESK1) [%] | Percent Control (TGFBR1) [%] | Percent Control (TGFBR2) [%] | Percent Control (TIE1) [%] | Percent Control (TIE2) [%] | Percent Control (TLK1) [%] | Percent Control (TLK2) [%] | Percent Control (TNIK) [%]
1 | COc1cc(/C=N/Nc2ncnc3[nH]ncc23)ccc1O [GW578748X] | 50 | 100 | 94 | 100 | 87 | 100 | 100 | 86 | 76 | 94
2 | CCc1ccc(Oc2nccc(-c3c(-c4ccc(F)cc4)ncn3C3CCNCC3)n2)cc1 [SB-242719] | 65 | 100 | 99 | 96 | 100 | 100 | 100 | 91 | 100 | 66
3 | CCS(=O)(=O)c1ccc(OC)c(Nc2ncc(-c3cccc(F)c3)o2)c1 [GW621970X] | 100 | 100 | 89 | 100 | 52 | 69 | 100 | 100 | 86 | 82
4 | CC1=C(C(=O)Nc2ccc3[nH]ncc3c2)C(c2ccc3ccccc3c2)CC(=O)N1 (stereo not shown) [GSK270822A] | 81 | 90 | 99 | 85 | 100 | 80 | 96 | 89 | 100 | 85
5 | CN(C)c1cc2c(Nc3ccc4c(cnn4Cc4ccccc4)c3)ncnc2cn1 [GW282974X] | 55 | 84 | 87 | 100 | 100 | 100 | 100 | 78 | 80 | 100
6 | COc1cccc(-n2ncc3c(N/N=C/c4ccncc4)ncnc32)c1 [GW784752X] | 100 | 100 | 85 | 36 | 100 | 100 | 100 | 89 | 93 | 97
7 | COc1cc2ncn(-c3cc(O[C@H](C)c4ccccc4Cl)c(C(N)=O)s3)c2cc1OC [GSK237701A] | 80 | 100 | 100 | 72 | 100 | 13 | 97 | 96 | 98 | 99
8 | C/C(Nc1ccc(S(N)(=O)=O)cc1)=C1/C(=O)Nc2ccccc21 [GW335962X] | 75 | 100 | 100 | 88 | 100 | 100 | 100 | 94 | 65 | 18
9 | COc1ccccc1-c1cc(/C=C2\C(=O)Nc3ncc(Br)cc32)cc(Br)c1O [GW442130X] | 100 | 100 | 100 | 100 | 87 | 100 | 95 | 100 | 100 | 71
10 | COc1cc2ncnc(Nc3ccc4c(cnn4Cc4ccccc4)c3)c2cc1OC.Cl [GW282449A] | 100 | 83 | 100 | 100 | 100 | 100 | 100 | 100 | 100 | 100
11 | NS(=O)(=O)c1ccc(Nc2ncc(-c3ccccc3)o2)cc1 [GW572399X] | 100 | 99 | 100 | 100 | 100 | 100 | 100 | 63 | 47 | 52
12 | NS(=O)(=O)c1ccc(N/N=C2\C(=O)Nc3ccc(-c4cnco4)cc32)cc1 [GW276655] | 63 | 100 | 77 | 100 | 100 | 73 | 100 | 96 | 66 | 26
13 | NS(=O)(=O)c1ccc(N/N=C2\C(=O)Nc3ccc(C(=O)NCc4ccncc4)cc32)cc1 [GW300657X] | 33 | 100 | 100 | 100 | 100 | 85 | 100 | 71 | 75 | 82
14 | COc1cccc(-c2c[nH]c3c(N/N=C/c4ccncc4)ncnc23)c1 [GW814408X] | 71 | 90 | 97 | 55 | 100 | 96 | 100 | 84 | 100 | 51
15 | CN1CCN(C(=O)c2ccc(NC(=O)Nc3ccc(N(C)c4ccnc(Nc5ccc(CS(C)(=O)=O)cc5)n4)cc3)cc2)CC1.Cl [GW830263A] | 55 | 100 | 100 | 88 | 26 | 8.3 | 41 | 86 | 100 | 23
16 | Cl.O=S1CCN(Cc2ccc(-c3ccc4ncnc(Nc5ccc(OCc6ccccc6)c(F)c5)c4c3)o2)CC1 [GW576924A] | 100 | 100 | 100 | 100 | 100 | 100 | 100 | 100 | 100 | 100
17 | Cc1cc(O)cc(C)c1/C=C/c1cncc(C(N)=O)c1 [GW435821X] | 100 | 100 | 100 | 84 | 81 | 100 | 100 | 100 | 100 | 100
18 | NS(=O)(=O)c1ccc(N/N=C2\C(=O)Nc3ccc(Cl)cc32)cc1 [GW280670X] | 100 | 100 | 100 | 100 | 100 | 100 | 100 | 100 | 100 | 47
19 | NS(=O)(=O)c1ccc(N/N=C2\C(=O)Nc3ccc(C(=O)NCCc4c[nH]cn4)cc32)cc1 [GW300660X] | 72 | 100 | 100 | 100 | 100 | 100 | 100 | 100 | 100 | 100
20 | Cl.O=C(Nc1ccc(Oc2ccc3[nH]c(NC(=O)c4ccco4)nc3c2)cc1)Nc1cc(C(F)(F)F)ccc1F [GW683134A] | 100 | 100 | 71 | 91 | 89 | 1.1 | 1.9 | 100 | 77 | 100

Row | SMILES | Percent Control (TBK1) [%] | Percent Control (TEC) [%] | Percent Control (TESK1) [%] | Percent Control (TGFBR1) [%] | Percent Control (TGFBR2) [%] | Percent Control (TIE1) [%] | Percent Control (TIE2) [%] | Percent Control (TLK1) [%] | Percent Control (TLK2) [%] | Percent Control (TNIK) [%]
21 | COc1ccc2[nH]c3c4[nH]c5ccc(OC)cc5c4c4c(c3c2c1)C(=O)NC4=O [GW296115X] | 59 | 88 | 90 | 100 | 100 | 100 | 100 | 100 | 95 | 3
22 | CC1=C(C(=O)Nc2ccc3[nH]ncc3c2)C(c2ccc(Cl)c(Cl)c2)CC(=O)N1 (stereo not shown) [GSK299115A] | 92 | 92 | 100 | 100 | 100 | 90 | 100 | 84 | 90 | 100
23 | O=C(Nc1n[nH]c2nc(-c3ccc(O)cc3)c(Br)cc12)C1CC1 [SB-725317] | 86 | 100 | 100 | 100 | 100 | 100 | 100 | 100 | 100 | 72
24 | COC(=O)Nc1nc2ccc(Oc3ccc(NC(=O)Nc4cc(C(F)(F)F)ccc4F)cc3)cc2s1.Cl [GW693917A] | 69 | 78 | 77 | 100 | 92 | 3.1 | 0.6 | 87 | 100 | 74
25 | COc1ccc(COc2ccc(Cc3cnc(N)nc3N)cc2OC)cc1 [GW632580X] | 99 | 100 | 99 | 100 | 100 | 100 | 100 | 92 | 100 | 100
26 | Nc1ncnc2occ(-c3ccc(NC(=O)Nc4cc(C(F)(F)F)ccc4F)cc3)c12 [GW770249X] | 100 | 100 | 100 | 100 | 100 | 2.6 | 3.8 | 100 | 100 | 59
27 | C[C@@H](Oc1cc(-n2cnc3ccc(OC4CCN(C)CC4)cc32)sc1C(N)=O)c1ccccc1Cl [GSK579289A] | 67 | 99 | 72 | 100 | 100 | 52 | 69 | 81 | 77 | 75
28 | COc1cc(C=NNc2ncnc3c2cnn3-c2ccccc2)ccc1O [GW513184X] | 95 | 90 | 100 | 79 | 100 | 74 | 65 | 100 | 100 | 84
29 | COc1ccc2c(-c3ccnc(Nc4cccc(OC(F)(F)F)c4)n3)cnn2n1 [GW810372X] | 80 | 100 | 70 | 100 | 52 | 100 | 100 | 100 | 84 | 100
30 | CCS(=O)(=O)c1ccc(OC)c(Nc2ncc(-c3cccc(OC)c3)o2)c1 [GW580509X] | 100 | 100 | 100 | 81 | 46 | 49 | 100 | 100 | 99 | 75
31 | CC(C)COC(=O)c1ccc2c(c1)/C(=C/Nc1ccc(S(N)(=O)=O)cc1)C(=O)N2 [GW416981X] | 17 | 100 | 100 | 100 | 42 | 100 | 100 | 100 | 95 | 58
32 | O=C1Nc2ccc(C(=O)c3ccco3)cc2C1=Cc1cc(Cl)c(O)c(Cl)c1 [GW406108X] | 40 | 100 | 100 | 99 | 58 | 100 | 100 | 94 | 97 | 24
33 | COc1cc(C)c(N(C)C(=O)CN(C)C)cc1Nc1nc(Nc2cccc(F)c2C(N)=O)c2cc[nH]c2n1 [GSK2219385] | 69 | 100 | 92 | 100 | 100 | 82 | 100 | 85 | 100 | 98
34 | Cl.O=C(Nc1ccc(Oc2ccc3[nH]c(NC(=O)c4ccccc4)nc3c2)cc1)Nc1cc(C(F)(F)F)ccc1F [GW709042A] | 88 | 100 | 96 | 100 | 100 | 2.3 | 7.5 | 100 | 86 | 100
35 | Cl.O=C(O[C@H]1CN[C@H](C#Cc2cc3ncnc(Nc4ccc5c(cnn5Cc5ccccc5)c4)c3s2)C1)N1CCOCC1 [GSK200398A] | 100 | 100 | 96 | 97 | 100 | 100 | 100 | 80 | 72 | 96
36 | COc1ccc2cc(-c3c(-c4ccncc4)nc(-c4ccc(S(C)(=O)=O)cc4C)n3C)ccc2c1 [SB-633825] | 65 | 66 | 91 | 9.7 | 86 | 3.8 | 2.4 | 94 | 100 | 54
37 | COc1cc(N2CCN(C(C)C)CC2)ccc1Nc1nc(Nc2ccc(F)cc2C(=O)NC[C@@H](O)CO)c2cc[nH]c2n1 [GSK1392956A] | 100 | 100 | 92 | 100 | 100 | 100 | 100 | 83 | 92 | 72
38 | CCn1c(-c2nonc2N)nc2c(C#CC(C)(C)O)nc(OCCNC)cc21.Cl [GSK949675] | 95 | 100 | 100 | 100 | 100 | 100 | 96 | 100 | 100 | 100
39 | CN(C)CCNC(=O)Nc1ccc(N(C)c2ccnc(Nc3ccc(CS(C)(=O)=O)cc3)n2)cc1.Cl [GW830900A] | 98 | 82 | 100 | 100 | 75 | 72 | 100 | 89 | 100 | 49
40 | Cl.c1ccc(Cc2nc3ccc(Nc4ncnc5ccccc45)cc3[nH]2)cc1 [GR269666A] | 100 | 100 | 100 | 100 | 100 | 100 | 100 | 100 | 100 | 100
